Screen size: about 360,000 compounds; about 800 (0.22%) were called active.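 Rule for the calls: active = activation of at least 8% versus controls, or a plate z-score of at least 8; inactive = the rest.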 Only a selection was taken, and actives are over-represented in it overall.
assay: compounds raising alpha-dystroglycan glycosylation – uHTS, Pro5-aDG cells, AlphaScreen, primary screen (AID 624168); settings: alpha-DG glycosylation AlphaScreen (IIH6), at 10 µM, hits give high values, 0% Pro5, 100% B10-LARGE cell signal;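 note: Pro5 are CHO cells carrying HIG-tagged alpha-DG that lacks glycosylation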

activation, inactive:
Cc1ccc(NS(=O)(=O)c2ccc(F)cc2)nc1 -0.2%, CC(=O)N(c1ccc2oc(=O)sc2c1)S(=O)(=O)c1ccc(C)cc1 0%, OC[C@@H]1CN(C2CCCC2)C[C@H](n2cnc3c(NC4CCC4)ncnc32)O1 0.3%, CCOC(=O)N1CCN(S(=O)(=O)c2ccc(C(=O)Nc3ccc(F)cc3F)cc2)CC1 -0.1%, O=C(COc1cccc(Cl)c1)NCc1ccccc1 0.1%, CC(NC(=O)COC(=O)Cn1cc(C(F)(F)F)ccc1=O)c1ccccc1 (stereo unspecified) -0.1%, CC(C#N)OC(=O)c1cccnc1SCC(=O)Nc1ccc2c(c1)OCO2 (stereo unspecified) 0.5%, COc1ccc(Cl)cc1NC(=O)NCC1CCN(Cc2ccccc2F)CC1 1%, COCCNC(=O)C(OC(=O)c1cccs1)c1ccc(F)cc1 (stereo unspecified) -0.1%, CCCCN(CC)CCCNC(=O)c1ccc(CSc2nc3ccncc3[nH]2)cc1 -0.1%, COc1ccc(CC(=O)OC(C)C(=O)Nc2ccc(S(N)(=O)=O)cc2)cc1 (stereo unspecified) 0.1%, CCOC(=O)c1cc2sccc2n1Cc1ccc(C#N)cc1 0%, O=C(Nc1cccc(-c2cccc(Cl)c2)c1)C1CCN(C2CCC2)CC1 1.9%, O=C(CN(c1cc(C(F)(F)F)ccc1Cl)S(=O)(=O)c1ccccc1)NCc1cccnc1 0.2%, CC(NC(=O)c1cccc(S(=O)(=O)N2CCc3ccccc3C2)c1)c1ccco1 (stereo unspecified) 0.1%, O=C(C1CCCN(S(=O)(=O)c2ccc([N+](=O)[O-])cc2)C1)N1CCCCC1 (stereo unspecified) 0.9%, C=CCOc1cccc(CNn2cn[nH]c2=S)c1 0%, COCc1c(C(=O)OCC(=O)Nc2ccc(OC(F)F)cc2)oc2ccccc12 0.1%, CNC1(c2nnnn2-c2c(C)cccc2C)CCOC(C)(C)C1 (stereo unspecified) 0.1%, O=C(CN1CCCCC1)NC(=O)Nc1ccccc1F 0%, O=C(CNCc1ccc(F)cc1)Nc1ccccc1-c1ccccc1 0.6%, CC(=O)Oc1cccc(N2C(=O)CC(Nc3ccc(N4CCOCC4)cc3)C2=O)c1 (stereo unspecified) 0.6%, OCC1OC(n2cnc3c(N4CCCC4)ncnc32)C(O)C1O (stereo unspecified) -0.1%, CCCCNCc1ccc(SC)cc1 0.3%, Cc1ccc(OCc2nnc(SC3CCc4ccccc4C3=O)n2C)cc1 (stereo unspecified) 0%, Fc1ccc(OCc2nn3c(Cn4nnc5ccccc54)nnc3s2)cc1 0.5%, COc1ccccc1C(=O)C(O)c1ccccc1OC (stereo unspecified) 0.1%, CNC(=O)COc1ccc(S(=O)(=O)Nc2ccccc2)cc1 0.1%, Clc1ccc(-c2cc(-c3ccccn3)on2)c(Cl)c1 0.1%, O=C(NCC1CCCCC1)NCC1CCCCC1 -0.2%, CCc1[nH]nc(C(=O)N2CCCC(CNS(=O)(=O)c3cccs3)C2)c1C (stereo unspecified) 0.1%, O=C(Nc1ccc(-n2ccnc2P(=O)(O)c2ccccc2)cc1)c1ccccc1Br -0.1%, CCCCN(CC)C(=O)C1CCCN(S(=O)(=O)c2cccc3nsnc23)C1 (stereo unspecified) -0.1%, CC(C)Nc1ncnc2c1ncn2[C@H]1CN(Cc2ccncc2)C[C@@H](CO)O1 0.2%, Nc1cccnc1Sc1ccccc1 0%, Cc1ccc(NC(=O)c2sccc2C)cc1[N+](=O)[O-] 0%, Cc1nn(Cc2ccc(Cl)cc2)c(Cl)c1/C=N/NC(=O)CNc1ccccc1F 0.9%, O=C(NCc1ccc(F)cc1)C1CCN(C(=O)Nc2ccc(F)cc2)CC1 -0.1%, COc1cccc(CN(C)CC2CCCN(CCc3ccc(Cl)cc3)C2)c1OC (stereo unspecified) 0%

activation, active:
CN(Cc1ccccc1)CC(O)COc1ccc(CNCc2cc3ccccc3s2)cc1 (stereo unspecified) 4.3%, COc1cccc(C(=O)Nc2nnc(S(=O)(=O)N3CCCCC3)s2)c1 10.9%, Nc1scc[n+]1Cc1cccc2cccnc12 1.9%, CC(C)c1cc(Cn2c3ccccc3c(=O)n2C(C)Cn2cc(C3CC3)nn2)on1 (stereo unspecified) 6.8%, COc1cc(CNCCN(C)C)ccc1OCc1c(F)cccc1Cl 8.5%, COc1ccccc1N1CCN(C(=O)c2cc(-c3ccc(Br)cc3)on2)CC1 9.8%, NC1=CC(=O)C(=O)c2cccnc21 4.9%

From PubChem BioAssay AID624168 (Sanford-Burnham Center for Chemical Genomics, 2012)
